Test results reported in PubChem BioAssay AID651744 (Broad Institute, 2012).
Hit rate of the full screen: of about 5,600 compounds, about 3,100 (55%) were called active. Another 3% or so got no clear call; they are omitted. So high a share suggests a set chosen from earlier hits. The list is a sample of the results. Unmarked numbers belong to inactive results.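 Rule for the calls: active = mean loss of cell viability signal at or above a set limit, and enough replicates individually reaching it; inconclusive = meets only the mean limit or only the replicate share; inactive = meets neither condition.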

Assay: NIH/3T3 fibroblast cytotoxicity, confirmation, cytotoxicity control, cell-based, cherry-pick, single point, set 2 (AID 651744);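 note: 0% = median of neutral control wells and 100% = median of positive control wells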
Conditions: NIH/3T3 viability, CellTiter-Glo ATP luminescence, 90 h; at 24.9 µM; stronger effect = higher value

Which inhibition does the source give for `C[C@@H]1CN([C@@H](C)CO)C(=O)c2cc(NC(=O)C3CCCCC3)ccc2O[C@@H](C)CCCCO[C@H]1CN(C)Cc1ccncc1` here?
Its inhibition is -15.9%.

With `C[C@@H]1CN([C@@H](C)CO)S(=O)(=O)c2ccc(C#CCN(C)C)cc2O[C@H]1CN(C)C(=O)C1CC1` as the molecule, how does the inhibition read?
The inhibition was 15.6%.

With `Cc1ccc(-c2ccc([C@H]3[C@H](CO)N4CCCCN(Cc5cncnc5)C[C@@H]34)cc2)cc1` as the molecule, how does the inhibition read?
Its inhibition is 64.8% (active).

Which inhibition does the source give for `C[C@H](CO)N1C[C@H](C)[C@@H](CN(C)Cc2ccncc2)Oc2cc(Br)ccc2S1(=O)=O` here?
Its inhibition is 51.2% (active).

For `CC(=O)N1[C@H](CNC(=O)C2CC2)[C@@H](c2ccc(-c3cccc(F)c3)cc2)[C@@H]1CO`, which inhibition is on record?
The inhibition was 13%.

For `COc1ccc(CCN(C)C(=O)C2CCCN(Cc3ccc(OC)c(OC)c3)C2)cc1OC` (stereo not given), which inhibition is on record?
Its inhibition is 2.44%.

Which inhibition does the source give for `COc1ccccc1C#Cc1ccc([C@H]2[C@H](CO)N3CCCCN(C(=O)C4CCC4)C[C@@H]23)cc1` here?
The inhibition was 105% (active).

Which inhibition does the source give for `C[C@@H]1CCCCO[C@@H](CN(C)Cc2ccc3c(c2)OCO3)[C@@H](C)CN([C@@H](C)CO)C(=O)c2cc(NC(=O)Nc3ccccc3)ccc2O1` here?
Its inhibition is 16%.

With `C[C@@H]1CN([C@H](C)CO)C(=O)c2cc(NS(C)(=O)=O)ccc2O[C@@H](C)CCCCO[C@H]1CN(C)S(=O)(=O)c1cn(C)cn1` as the molecule, how does the inhibition read?
The inhibition was -25.6%.

For `Cc1ccccc1S(=O)(=O)N1CC[C@H]2[C@H](CO)Nc3ccc(-c4cccc(F)c4)cc3[C@H]21`, which inhibition is on record?
The inhibition was 105% (active).

With `COc1ccc(S(=O)(=O)N(C)C[C@H]2Oc3c(NC(=O)Nc4cccc5ccccc45)cccc3C(=O)N([C@@H](C)CO)C[C@H]2C)cc1` as the molecule, how does the inhibition read?
The inhibition was 26.1%.

With `C/C=C/c1ccc([C@H]2[C@H]3CN(S(=O)(=O)c4ccccc4)CCCCN3[C@H]2CO)cc1` as the molecule, how does the inhibition read?
Its inhibition is 87.7% (active).

Which inhibition does the source give for `C[C@H]1CCCCO[C@H](CN(C)S(=O)(=O)c2ccc(Cl)cc2)[C@@H](C)CN([C@@H](C)CO)C(=O)c2cc(NC(=O)Nc3ccc4c(c3)OCO4)ccc2O1` here?
The inhibition was 7.66%.

With `C[C@@H]1CCCCO[C@@H](CN(C)Cc2ccccc2)[C@H](C)CN([C@H](C)CO)C(=O)c2cc(NC(=O)Nc3cccc4ccccc34)ccc2O1` as the molecule, how does the inhibition read?
The inhibition was 105% (active).

Which inhibition does the source give for `O=S(=O)(Cc1ccccc1)N1CCCCN2[C@@H](CO)[C@H](c3ccc(-c4cccnc4)cc3)[C@@H]2C1` here?
The inhibition was -12.4%.

With `C[C@H](CO)N1C[C@H](C)[C@@H](CN(C)C(=O)Nc2cc(F)ccc2F)Oc2cc(C#CC3CC3)ccc2S1(=O)=O` as the molecule, how does the inhibition read?
Its inhibition is 55.6% (active).

Which inhibition does the source give for `CC(C)(C)[S@@](=O)N1Cc2cc(C(=O)NCc3ccc4c(c3)OCO4)nc(-c3cccc(-c4ccccc4)c3)c2[C@H]1CCO` here?
The inhibition was 49% (active).

Which inhibition does the source give for `C[C@@H]1CN([C@@H](C)CO)C(=O)c2cc(C#CC3CCCCC3)cnc2O[C@H]1CN(C)S(=O)(=O)c1ccccc1` here?
The inhibition was 106% (active).

With `C[C@H]1CN([C@@H](C)CO)C(=O)CCCn2cc(nn2)CO[C@H]1CN(C)C(=O)c1ccccc1` as the molecule, how does the inhibition read?
The inhibition was 7.66%.

For `O=C(CN1CCOCC1)N1CCCCN2[C@@H](CO)[C@H](c3ccc(/C=C/c4ccccc4)cc3)[C@@H]2C1`, which inhibition is on record?
The inhibition was 92.5% (active).

For `C[C@@H](O)C#Cc1ccc([C@@H]2[C@H](CO)N3CCCCN(S(=O)(=O)c4ccccc4)C[C@@H]23)cc1`, which inhibition is on record?
Its inhibition is 3.32%.

With `C[C@@H]1CN([C@@H](C)CO)C(=O)c2cc(NC(=O)Cc3ccccc3)ccc2O[C@@H]1CN(C)Cc1ccc(Oc2ccccc2)cc1` as the molecule, how does the inhibition read?
Its inhibition is 104% (active).

Which inhibition does the source give for `N#Cc1cccc(-c2ccc([C@H]3[C@H](CO)N4CCCCN(C(=O)Nc5cccc(F)c5)C[C@@H]34)cc2)c1` here?
Its inhibition is 105% (active).

Which inhibition does the source give for `O=C(C1CC1)N1CCCCN2[C@H](CO)[C@H](c3ccc(-c4cccc(F)c4)cc3)[C@H]2C1` here?
The inhibition was 56.9% (active).

With `COc1ccccc1C#Cc1ccc([C@@H]2[C@H](CO)N3CCCCN(C(=O)C4CC4)C[C@@H]23)cc1` as the molecule, how does the inhibition read?
Its inhibition is 100% (active).

For `Cc1ccc(S(=O)(=O)N(C)C[C@@H]2OCCCC[C@@H](C)Oc3ccc(NS(=O)(=O)c4ccc(F)cc4)cc3C(=O)N([C@H](C)CO)C[C@H]2C)cc1`, which inhibition is on record?
Its inhibition is -22.2%.

Which inhibition does the source give for `CN1c2ccc(-c3ccccc3)cc2[C@H]2[C@H](CCN2C(=O)Cc2ccccn2)[C@H]1CO` here?
The inhibition was 9.27%.

For `CN(C)C(=O)c1ccc(-c2ccc([C@H]3[C@@H](CO)N4CCCCN(CC5CC5)C[C@H]34)cc2)cc1`, which inhibition is on record?
The inhibition was -3.83%.

Which inhibition does the source give for `C[C@H]1CN([C@@H](C)CO)C(=O)Cc2cc(NC(=O)Cc3cn(C)c4ccccc34)ccc2O[C@@H]1CN(C)Cc1ccccc1` here?
The inhibition was 18.1%.

Which inhibition does the source give for `C[C@@H]1CN([C@@H](C)CO)S(=O)(=O)c2ccc(C#Cc3ccc(F)cc3)cc2O[C@H]1CN(C)C(=O)c1ccccn1` here?
Its inhibition is 92.1% (active).

For `N#C[C@H]1[C@@H](c2ccc(C3=CCCCC3)cc2)[C@@H](CO)N1C(=O)NC1CCCCC1`, which inhibition is on record?
Its inhibition is 60.1% (active).

Which inhibition does the source give for `O=C(Nc1cccc(F)c1)N1CCCCN2[C@H](CO)[C@H](c3ccc(C#CC4CC4)cc3)[C@@H]2C1` here?
The inhibition was 22.3%.

For `Cc1noc(C)c1S(=O)(=O)N(C)C[C@H]1Oc2ccc(N(C)C)cc2CC(=O)N([C@H](C)CO)C[C@@H]1C`, which inhibition is on record?
The inhibition was -3.27%.

Which inhibition does the source give for `CCS(=O)(=O)N1CCCCN2[C@@H](CO)[C@@H](c3ccc(-c4ccccc4)cc3)[C@@H]2C1` here?
Its inhibition is 49.5% (active).

With `C[C@@H]1CN([C@H](C)CO)S(=O)(=O)c2ccc(C3=CCCC3)cc2O[C@H]1CN(C)Cc1ccccc1F` as the molecule, how does the inhibition read?
Its inhibition is 106% (active).

Which inhibition does the source give for `C[C@@H]1CN([C@@H](C)CO)S(=O)(=O)c2ccc(-c3ccncc3)cc2O[C@@H]1CN(C)C(=O)Nc1ccc(F)cc1` here?
The inhibition was 21.8%.

With `O=C(Nc1ccc(-c2ccccc2)cc1)[C@H]1[C@H](CO)[C@H]2Cn3c(cccc3=O)[C@H]2N1CC1CC1` as the molecule, how does the inhibition read?
The inhibition was 59.4% (active).

Which inhibition does the source give for `O=C(Cc1ccccc1)N1CC[C@H]2[C@H](CO)Nc3ccc(-c4ccccc4F)cc3[C@H]21` here?
The inhibition was 48.1% (active).

For `OC[C@@H]1Nc2ccc(-c3cccc(F)c3)cc2[C@H]2[C@@H]1CCN2Cc1ccncc1`, which inhibition is on record?
The inhibition was 43.3% (active).

For `C[C@H](CO)N1C[C@H](C)[C@H](CN(C)Cc2ccc(-c3ccccc3)cc2)Oc2ccc(NC(=O)Nc3ccc(F)cc3)cc2CC1=O`, which inhibition is on record?
Its inhibition is 103% (active).

Which inhibition does the source give for `C[C@H](CO)N1C[C@H](C)[C@@H](CN(C)C(=O)C2CCCCC2)Oc2cc(-c3ccccc3)ccc2S1(=O)=O` here?
Its inhibition is 33.8% (active).

For `C[C@@H]1CN([C@H](C)CO)C(=O)c2cccc(NC(=O)c3cnccn3)c2O[C@@H]1CN(C)Cc1ccc(C(=O)Nc2ccccc2N)cc1`, which inhibition is on record?
The inhibition was 68.5% (active).

Which inhibition does the source give for `C[C@@H]1CCCCO[C@@H](CN(C)S(=O)(=O)c2ccc(Cl)cc2)[C@H](C)CN([C@@H](C)CO)C(=O)c2cc(NC(=O)Cc3ccccc3)ccc2O1` here?
The inhibition was 12.4%.

For `CCCNC(=O)N1[C@@H]2c3cccc(=O)n3C[C@H]1[C@H](CO)[C@H]2C(=O)NCC(F)(F)F`, which inhibition is on record?
The inhibition was -10.7%.

For `Cc1ccccc1-c1ccc([C@H]2[C@H]3CN(S(=O)(=O)c4ccc(F)cc4)CCCCN3[C@H]2CO)cc1`, which inhibition is on record?
The inhibition was 103% (active).

With `Cc1ccc(S(=O)(=O)N(C)C[C@H]2OCCCC[C@H](C)Oc3ccc(NC(=O)Cc4ccccc4)cc3C(=O)N([C@@H](C)CO)C[C@@H]2C)cc1` as the molecule, how does the inhibition read?
The inhibition was -4.04%.

For `C[C@H]1CN([C@@H](C)CO)S(=O)(=O)c2ccc(C3=CCCC3)cc2O[C@@H]1CN(C)Cc1ccccc1`, which inhibition is on record?
The inhibition was 103% (active).

For `C[C@@H]1CN([C@@H](C)CO)S(=O)(=O)c2ccc(C#Cc3ccc(F)cc3)cc2O[C@H]1CN(C)S(C)(=O)=O`, which inhibition is on record?
The inhibition was 64.1% (active).

With `CCCNC(=O)N(C)C[C@@H]1Oc2ncc(C#Cc3ccccc3F)cc2C(=O)N([C@@H](C)CO)C[C@H]1C` as the molecule, how does the inhibition read?
Its inhibition is 41.6% (active).

Which inhibition does the source give for `COc1cccc(S(=O)(=O)N2CCCCN3[C@H](C2)[C@H](c2ccc(C#CC(C)C)cc2)[C@@H]3CO)c1` here?
Its inhibition is 26.4%.

For `CCc1cnc(N2[C@H](C#N)[C@H](c3ccc(C4=CCCC4)cc3)[C@@H]2CO)s1`, which inhibition is on record?
Its inhibition is 7.03%.

Which inhibition does the source give for `C[C@@H]1CCCCO[C@H](CN(C)S(=O)(=O)c2ccc(F)cc2)[C@H](C)CN([C@@H](C)CO)C(=O)c2cc(NS(=O)(=O)c3ccccc3)ccc2O1` here?
The inhibition was -19.2%.

Which inhibition does the source give for `COc1ccc(S(=O)(=O)N(C)C[C@H]2OCCCC[C@H](C)Oc3ccc(NS(=O)(=O)c4ccc(F)cc4)cc3C(=O)N([C@@H](C)CO)C[C@@H]2C)cc1` here?
The inhibition was -33.1%.

For `O=S(=O)(c1ccccc1)N1CC[C@@H]2[C@@H](CO)Nc3ccc(C#Cc4cccc(F)c4)cc3[C@@H]21`, which inhibition is on record?
The inhibition was 52.5% (active).

For `COc1cccc(S(=O)(=O)Nc2ccc3c(c2)[C@H]2C[C@H](CC(=O)NCc4ccc(Cl)cc4)O[C@H](CO)[C@H]2O3)c1`, which inhibition is on record?
Its inhibition is 4.86%.

Which inhibition does the source give for `O=C(C1CCC1)N1CCCCN2[C@H](CO)[C@H](c3ccc(-c4cccc(F)c4)cc3)[C@@H]2C1` here?
Its inhibition is 1.34%.

For `CCCC#Cc1ccc([C@@H]2[C@@H](C#N)N(C(=O)C3CCCC3)[C@@H]2CO)cc1`, which inhibition is on record?
The inhibition was 23.7%.

Which inhibition does the source give for `C[C@H](CO)N1C[C@H](C)[C@H](CN(C)Cc2cccnc2)Oc2cc(C#CC3CCCC3)ccc2S1(=O)=O` here?
The inhibition was 104% (active).

With `C[C@H]1CCCCO[C@H](CN(C)Cc2ccccc2)[C@@H](C)CN([C@@H](C)CO)C(=O)c2cc(NC(=O)c3ccccc3)ccc2O1` as the molecule, how does the inhibition read?
Its inhibition is 40.7% (active).

With `C[C@@H]1CN([C@H](C)CO)C(=O)c2cc(NS(=O)(=O)c3cccs3)ccc2O[C@@H](C)CCCCO[C@H]1CN(C)Cc1ccc(C(F)(F)F)cc1` as the molecule, how does the inhibition read?
The inhibition was 103% (active).
